Consider 19 compounds from PubChem BioAssay (NCATS).

SMILES strings stand for the structures. Values joined by “and” are separate entries in the source; they are usually repeats but may differ in a detail not shown here. Identical values can stand only once. Inconclusive results are not listed. Some structures have more than one record in an assay (separate samples or runs), and their calls can disagree. Active and inactive are the calls of the source. Calls follow the shape of the dose curve; as a rule, active = well fitted curve in the direction sought with a large enough effect; inconclusive = small, poorly fitted or top-dose-only effect, or another doubt; inactive = no such curve, though single readings can be large; an effect the other way counts as inactive or inconclusive.

Assay [1] in a line: Viability qHTS for spleen associated tyrosine kinase inhibitor (SYKi) naive MV4-11 cells (AID 1963823). Also: nearly all actives have a fitted effect of over 40% in size. The procedure, abridged: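 qHTS, SYK inhibitor-naive MV4-11; 500 cells/well; 72 hr compound exposure, 37 C; CellTiter-Glo added, 10 min RT; luminescence read.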
Assay [2] is described as follows: Quantitative highthroughput screen to assess conditional lethalithy of NOMO1 cells grown in RPMI1640 with untreated serum (RPMI+s) (AID 1963876). Also: nearly all actives have a fitted effect of over 35% in size.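 As to Viability: 100% = DMSO wells and 0% = empty wells without cells.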 The procedure, abridged:
(§1)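 Each medium arm—HPLM with 10% dialyzed FBS, or RPMI1640 with 5 mM glucose and 10% untreated or dialyzed FBS—was screened against an 11-point, 3-fold compound titration for 48 h at 37 °C, with CellTiter-Glo luminescence as endpoint.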

Assay [3] is described as follows: Quantitative highthroughput screen to assess conditional lethalithy of NOMO1 cells grown in RPMI1640 with dialyzed fetal bovine serum (RPMI+ds) (AID 1963877). Also: nearly all actives have a fitted effect of over 30% in size.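 As to Viability: series mostly up to about 46 µM; 100% = DMSO control wells and 0% = empty wells.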 Put shortly: as §1
Assay [4] can be described thus: Quantitative highthroughput screen to assess conditional lethalithy of NOMO1 cells grown in Human Plasma-Like Medium with dialyzed fetal bovine serum (HPLM+ds) (AID 1963878). Also: nearly all actives have a fitted effect of over 35% in size.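 As to Viability: 100% = DMSO wells and 0% = empty wells on each plate.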 The procedure, abridged: as §1
Assay [5] in a line: Quantitative highthroughput screen to assess conditional lethalithy of P12 Ichikawa cells grown in Human Plasma-Like Medium with dialyzed fetal bovine serum (HPLM+ds) (AID 1963879). Also: nearly all actives have a fitted effect of over 35% in size. As to Viability: series mostly up to about 46 µM. The conditions noted are these: Potency: viability. The procedure, abridged:
as §1

A short description of assay [6]: Quantitative highthroughput screen to assess conditional lethalithy of P12 Ichikawa cells grown in RPMI1640 with dialyzed fetal bovine serum (RPMI+ds) (AID 1963880). Also: nearly all actives have a fitted effect of over 35% in size.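 As to Viability: 100% = DMSO wells and 0% = empty wells on each plate.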 The note with it: Potency: P12-Ichikawa viability. The procedure, abridged:
as §1

The nature of assay [7]: Quantitative highthroughput screen to assess conditional lethalithy of P12 Ichikawa cells grown in RPMI1640 with untreated serum (RPMI+s) (AID 1963881). Also: nearly all actives have a fitted effect of over 35% in size.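 As to Viability: series mostly up to about 46 µM; 100% = DMSO wells and 0% = empty wells without cells.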 The note with it: Potency: viability. The procedure, abridged:
as §1

The nature of assay [8]: Quantitative highthroughput screen to assess conditional lethalithy of SEM cells grown in Human Plasma-Like Medium with dialyzed fetal bovine serum (HPLM+ds) (AID 1963882). Also: nearly all actives have a fitted effect of over 35% in size. As to Viability: series mostly up to about 46 µM. The procedure, abridged: as §1
The nature of assay [9]: Quantitative highthroughput screen to assess conditional lethalithy of SEM cells grown in RPMI1640 with unreated serum (RPMI+s) (AID 1963883). Also: nearly all actives have a fitted effect of over 35% in size.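 As to Viability: 100% = DMSO wells and 0% = empty wells without cells.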 The procedure, abridged: as §1
The nature of assay [10]: Cellular viability qHTS for adrenocortical cancer (ACC) cell line SW-13 (AID 1963989). Also: nearly all actives have a fitted effect of over 65% in size.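 As to activity (max response): cells grown in serum-free medium with ITS supplement; % is scaled to controls: 0 for no effect and ±100 for the full control effect.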 The note with it: SW-13 ACC cells viability, CellTiter-Glo, 48 h; activity (max response): stronger effect = lower value. Put shortly:
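Viability was read as CellTiter-Glo luminescence after 48 h compound treatment (up to 46 uM final) of SW-13 cells grown serum-free; titration curves were fit with a four-parameter logistic model to give IC50 and efficacy.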

A short description of assay [11]: Cellular viability qHTS for adrenocortical cancer (ACC) cell line NCI-H295R (AID 1963990). Also: nearly all actives have a fitted effect of over 60% in size.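 As to activity change, negative = viability loss: 0% = DMSO only wells and -100% = full killing with cytotoxic reference compound.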 The procedure, abridged: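 CellTiter-Glo ATP luminescence, read 48 h after compound addition, measured viability of NCI-H295R adrenocortical cells grown serum-free with ITS. Final concentrations spanned up to 46 uM. Data normalized to DMSO and doxorubicin, fitted for IC50 and maximal response.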

A short description of assay [12]: Quantitative highthroughput screen to assess conditional lethalithy of SEM cells grown in RPMI1640 with dialyzed fetal bovine serum (RPMI+ds) (AID 1963884). Also: nearly all actives have a fitted effect of over 35% in size.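 As to Viability: series mostly up to about 46 µM; 100% = DMSO control wells and 0% = empty wells without cells.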 Put shortly:
as §1
Potency is read from the fitted curve at half-maximal effect.

As for `CC1=NN(c2ccccc2)C(=O)C1`, in assay [1], the Potency was 11.9 µM (active). Further, the Potency result in assay [2], in assay [3], in [4], in assay [5], in assay [6] and in assay [7] was “inactive” each time. Further, the Potency entry in [8], in assay [9] and in [11] was “inactive” each time. In addition, in [10], the activity (max response) is 8.8% (inactive) and -4.32% (inactive).

For the compound `Cc1cc2nc3c(=O)[nH]c(=O)nc-3n(CC(O)C(O)C(O)CO)c2cc1C` (configuration not stated), the Potency result in assay [1], in assay [2], in [3], in assay [5], in assay [6] and in [7] was “inactive” each time. The Potency entry in assay [8], in assay [9], in [12] and in assay [11] was “inactive” each time. In assay [10], the activity (max response) is 9.67% (inactive).

With `CN1C[C@H]2c3ccccc3Oc3ccc(Cl)cc3[C@@H]2C1`, the Potency in assay [1] is 26.6 µM (active); in [9], 26.4 µM (active); in [12] it was 23.5 µM (active). The Potency result in assay [2], in assay [3], in assay [4], in [5], in assay [6] and in [7] was “inactive” in each case. For the same compound, the activity (max response) in assay [10] is -18.3% (inactive).

For `CC1(C)CNc2cc(NC(=O)c3cccnc3NCc3ccncc3)ccc21`, the Potency in assay [1] is 2.31 µM (active). The Potency result in assay [2], in [3], in assay [4], in assay [5], in assay [6] and in assay [7] was “inactive” throughout. Also, the Potency result in assay [11] was “inactive”. Further, the activity (max response) in assay [10] is -22.3% (inactive).

As to `CC(C(=O)O)c1ccc(-c2ccccc2)c(F)c1` (configuration not stated), the Potency entry in [1], in assay [2], in assay [3], in [4] and in assay [11] was “inactive” throughout. The Potency in assay [8] is 14.8 µM (active). For the same compound, the activity (max response) in [10] was -8.73% (inactive).

On to `O=c1[nH]nc(Sc2ncc([N+](=O)[O-])s2)n1-c1ccc2c(c1)OCCO2`, for which the Potency is 2.35 µM (active) in [1]; 9.35 µM (active) in assay [2]; 8.33 µM (active) in assay [3]; 14.8 µM (active) in [5]; 9.35 µM (active) in [6]; 8.33 µM (active) in assay [7]. The Potency was 8.33 µM (active) in assay [8]; 7.43 µM (active) in assay [9]; 8.33 µM (active) in assay [12]; 17.8 µM (active) in assay [10]; 6.31 µM (active) in assay [11].

On to `Cc1cccc(Nc2nc(-c3ccncc3)cs2)c1`, for which the Potency was 8.2 µM (active) in assay [1], 18.7 µM (active) in assay [6] and 25.1 µM (active) in [11]. For the same compound, the Potency entry in [2], in [3], in assay [4] and in [5] was “inactive” throughout.

Regarding `O=c1c(O)c(-c2ccc(O)c(O)c2)oc2cc(O)cc(O)c12`, in assay [1], the Potency was 23.7 µM (active) and inactive. In addition, the Potency result in assay [2], in [3], in [4], in assay [7], in assay [8] and in assay [11] was “inactive” each time. Also, in assay [10], the activity (max response) was -23.2% (inactive) and 14.3% (inactive).

On to `N[C@@H](Cc1ccc(O)c(O)c1)C(=O)O`, for which the Potency result in assay [1], in assay [2], in assay [3], in assay [5], in assay [6] and in assay [7] was “inactive” throughout. Further, the Potency result in assay [8], in assay [9], in assay [12] and in assay [11] was “inactive” throughout. For the same compound, the activity (max response) in [10] was 3.64% (inactive).

For `N#Cc1c(C2CCNCC2)cc(-c2c(O)cccc2OCC2CC2)nc1N`, the values for the Potency in assay [1], in assay [10] and in assay [11] were 5.9 µM (active), 28.2 µM (active) and 11.2 µM (active), respectively. The Potency entry in assay [2], in [3], in [4], in [5] and in assay [6] was “inactive” throughout.

As for `C[Se]CCC(N)C(=O)O` (configuration not stated), the Potency result in assay [1], in assay [2], in assay [3], in assay [4], in assay [5] and in assay [6] was “inactive” throughout. For the same compound, the Potency entry in assay [7] and in assay [11] was “inactive” in each case. In addition, the activity (max response) in [10] is -4.29% (inactive).

Regarding `C[C@H](NC(=O)[C@@H](O)c1cc(F)cc(F)c1)C(=O)N[C@@H]1C(=O)N(C)c2ccccc2-c2ccccc21`, the Potency entry in assay [1], in [2], in [3], in assay [4], in [5] and in [7] was “inactive” throughout. Further, the Potency result in [8] and in assay [11] was “inactive” each time. Besides, in assay [10], the activity (max response) is -11.3% (inactive).

As to `Clc1ccc(C(c2ccccc2Cl)C(Cl)Cl)cc1` (configuration not stated), the Potency result in assay [1], in [2], in assay [3], in assay [4], in assay [5] and in [6] was “inactive” in each case. For the same compound, the Potency entry in assay [7] was “inactive”. Further, the activity (max response) in [10] is -27.3% (inactive). The Potency in assay [11] is 13 µM (active).

With `COc1ccc(-n2nc(C(N)=O)c3c2C(=O)N(c2ccc(N4CCCCC4=O)cc2)CC3)cc1`, the Potency entry in assay [1], in assay [8], in assay [9] and in assay [12] was “inactive” in each case. For the same compound, the Potency is 0.118 µM (active) in [2]; 0.235 µM (active) in assay [3]; 2.64 µM (active) in assay [5]; 2.96 µM (active) in assay [6]; 2.64 µM (active) in [7]. Besides, the activity (max response) in assay [10] was -9.7% (inactive).

In the case of `CN[C@@H](C)[C@H]1[C@H](O)C[C@@]2(C)[C@@H]3CC[C@H]4C(C)(C)[C@@H](NC)CC[C@@]45C[C@@]35CC[C@]12C`, the viability (% of control) in assay [1] is 79.2% [at 9.25 µM] (inactive). For the same compound, the Potency entry in [2], in assay [3], in assay [4], in assay [5], in assay [6] and in assay [7] was “inactive” throughout. In addition, the Potency entry in assay [9] and in assay [12] was “inactive” each time. The activity (max response) in assay [10] was -3.37% (inactive). In addition, the activity change, negative = viability loss in assay [11] was -14.8% [at 9.17 µM] (inactive).

`O=C(O)CCNc1cc(N2CCc3ccccc3CC2)nc(-c2ccccn2)n1`: the Potency entry in assay [1], in assay [2], in assay [3], in assay [5], in [8] and in assay [9] was “inactive” each time. Moreover, the Potency entry in assay [12] and in assay [11] was “inactive” each time. Further, the activity (max response) in assay [10] is 0.209% (inactive).

`Cc1cn2cc(C(=O)N(C)CCO)cc(N[C@@H]3CCOc4cccc(C)c43)c2n1`: the Potency in assay [1] was 2.95 µM (active). The Potency entry in assay [2], in assay [3], in [4], in assay [6], in [7] and in assay [8] was “inactive” each time. Further, the Potency result in assay [9], in assay [12] and in [11] was “inactive” each time. In [10], the activity (max response) is -15% (inactive).

As for `CCCc1nc(C)c2c(=O)[nH]c(-c3cc(S(=O)(=O)N4CCN(CC)CC4)ccc3OCC)nn12`, the Potency entry in assay [1] and in assay [11] was “inactive” in each case. Also, the Potency is 9.35 µM (active) in [2]; 9.35 µM (active) in assay [3]; 16.6 µM (active) in assay [5]; 9.35 µM (active) in [6]; 10.5 µM (active) in assay [7]; 11.8 µM (active) in assay [8]. In addition, the Potency was 9.35 µM (active) in [9] and 7.43 µM (active) in [12]. The activity (max response) in [10] was -1.6% (inactive) and 3.7% (inactive).

With `C=C(c1ccc(C(=O)O)cc1)c1cc2c(cc1C)C(C)(C)CCC2(C)C`, the Potency in assay [1] was 0.468 µM (active); in [3], 1.05 µM (active); in assay [4] it was 0.469 µM (active). The Potency result in assay [2], in [5], in assay [6], in assay [7], in assay [9] and in assay [11] was “inactive” each time. In addition, in assay [10], the activity (max response) is -0.298% (inactive) and -6.68% (inactive).
